# High-throughput results from PubChem.
# CYP2C9 inhib: inhibitors of human CYP2C9 | AID 777 | 20% of 96,000 active | CYP2C9 Supersomes, luciferin-H conversion, luminescence | P11712 | inhibition, % at 5 µM;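 active means blocking of liver enzyme CYP2C9 beyond about 50% at 5 µM, limit read from the data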
# Pyk2 oligo antag: antagonists of human Pyk2 oligomerization; Q14289; 0.83% of 99,000 active; z-score (the deposit names both 25 µM and 10 µM); Q293 cells, Pyk2 FERM NanoBiT luminescence; active compounds read low;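 active means Z-score of -3 or lower, scaled per plate to the spread of control and sample wells; inactive means z-score above -3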;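 further: negative z-score means lost luminescence so less FERM oligomerization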
# Target sequence (Q14289 whole entry, looked up): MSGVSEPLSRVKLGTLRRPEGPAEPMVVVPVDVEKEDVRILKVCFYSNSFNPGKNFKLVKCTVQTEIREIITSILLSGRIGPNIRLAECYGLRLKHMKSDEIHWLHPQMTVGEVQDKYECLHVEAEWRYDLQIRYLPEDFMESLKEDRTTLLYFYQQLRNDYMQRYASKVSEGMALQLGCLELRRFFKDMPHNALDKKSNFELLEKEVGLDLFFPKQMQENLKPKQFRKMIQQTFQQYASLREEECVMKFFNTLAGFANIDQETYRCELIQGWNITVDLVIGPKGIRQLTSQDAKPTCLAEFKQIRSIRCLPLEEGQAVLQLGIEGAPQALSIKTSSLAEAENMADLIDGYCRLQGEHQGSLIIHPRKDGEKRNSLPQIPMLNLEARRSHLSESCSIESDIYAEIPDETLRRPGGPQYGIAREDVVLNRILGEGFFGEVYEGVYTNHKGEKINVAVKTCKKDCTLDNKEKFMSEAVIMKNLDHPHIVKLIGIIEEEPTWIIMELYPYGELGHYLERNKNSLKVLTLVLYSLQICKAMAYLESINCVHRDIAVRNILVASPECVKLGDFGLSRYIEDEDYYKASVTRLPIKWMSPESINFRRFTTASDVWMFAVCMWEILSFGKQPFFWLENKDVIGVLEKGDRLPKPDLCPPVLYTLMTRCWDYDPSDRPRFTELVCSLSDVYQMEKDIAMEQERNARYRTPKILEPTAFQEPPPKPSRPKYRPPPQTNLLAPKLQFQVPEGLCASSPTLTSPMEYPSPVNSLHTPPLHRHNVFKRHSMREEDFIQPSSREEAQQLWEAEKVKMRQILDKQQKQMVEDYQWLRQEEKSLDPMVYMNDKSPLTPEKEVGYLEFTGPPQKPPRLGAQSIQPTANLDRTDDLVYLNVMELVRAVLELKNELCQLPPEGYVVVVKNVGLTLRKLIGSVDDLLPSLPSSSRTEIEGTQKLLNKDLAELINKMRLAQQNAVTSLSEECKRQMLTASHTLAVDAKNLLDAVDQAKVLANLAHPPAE
# CYP2C9 activ: CYP2C9 (human) activation. P11712. recombinant CYP2C9, luciferin-H conversion, luminescence; active compounds read high; factor 1 = untreated enzyme, 0 = blocked. activation factor at 5 µM. 1.4% of 96,000 active;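 active means activation factor of 2 or more for CYP2C9 at a 5 µM dose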
# CYP2C19 inhib: inhibitors of human CYP2C19 | P33261 | CYP2C19 Supersomes, luciferin-H EGE luminescence, 30 min | inhibition, % at 5 µM | 21% of 96,000 active;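 active means CYP2C19 inhibition above a set limit at 5 µM in the primary screen, cut at about 50% in these data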
# CYP2C19 act: increases human CYP2C19 enzyme activity. P33261. recombinant CYP2C19, luciferin-H EGE luminescence; active compounds read high; 0 = fully inhibited enzyme, 1 = untreated enzyme. activation factor at 5 µM. 96,000 tested, under 10 active. AID 1025;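 active means activation factor of at least 2 at 5 µM in the primary screen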
# Hits are given with their value; . = inactive; / = not tested or not shown. Most compounds without a hit are left out; they make up all but 28% or so of the library.
SMILES,CYP2C9 inhib,Pyk2 oligo antag,CYP2C9 activ,CYP2C19 inhib,CYP2C19 act
O=C(Nc1ccccc1)c1ccc(CSc2ncccn2)cc1,.,.,.,.,.
CN1CCN(C(=O)CSc2nc(-c3cccs3)ccc2C#N)CC1,.,.,.,.,.
CCCCc1nnc(NC(=O)C(C)Sc2nc(C)cc(=O)[nH]2)s1 (stereo not drawn),.,.,.,.,.
COc1cc(NC(=O)Cn2ncc3c2-c2ccccc2OC3)cc(OC)c1OC,.,/,.,54.7,.
COc1ccc(NC(=O)CSC2=C(C#N)C(c3ccco3)C(C(=O)Nc3nc4ccccc4s3)=C(C)N2)cc1 (stereo not drawn),/,.,/,/,/
CC(C)CC(=O)Nc1ccccc1N1CCN(C(=O)c2ccccc2)CC1,76.1,.,.,76.8,.
CCOC(=O)C(NC(=O)c1ccccc1OCC)(Nc1ncccn1)C(F)(F)F (stereo not drawn),.,.,.,.,.
CCOCCCNC(=O)COc1ccc(OC)cc1,.,.,.,.,.
CN(C)c1nc(N)nc(CSc2ncc(Cl)cc2Cl)n1,.,.,.,64.3,.
COC(=O)c1ccccc1NC(=O)CN1CCN(C23CC4CC(CC(C4)C2)C3)CC1,53,.,.,.,.
CCCCNC(=O)c1onc(CSc2cc(C)cc(C)c2)c1C(=O)O,73.1,/,.,.,.
c1ccc(CCNc2nnnn2-c2ccccc2)cc1,.,.,.,58,.
Cc1cc(C)nc(SCc2ccc3nonc3c2)n1,.,.,.,.,.
Cn1c(SCc2nc3ccccc3[nH]2)nnc1-c1ccccn1,.,.,.,68.8,.
CCOc1ccc(/C=C2\C(=O)c3ccccc3OC2c2ccccc2)cc1 (stereo not drawn),.,.,.,51.5,.
Cc1ccc(CNC(=O)c2cn(C3CCCCC3)c(=O)c3c2c2ccccc2n3C)o1,.,.,.,.,.
CN1CCN(S(=O)(=O)c2ccc(NC(=O)c3cccs3)cc2)CC1,.,.,.,.,.
Fc1ccc(SCCc2ccncc2)cc1,82,.,.,97,.
COC(=O)C1Sc2[nH]c(=O)sc2C(c2ccc(Cl)cc2)C1C(=O)OC (stereo not drawn),93,/,.,75,.
Cc1ccnn1CCSCC(=O)O,.,.,.,.,.
COCCn1c(SCC(=O)c2ccc(F)cc2)nnc1C(C)C,79,.,.,76,.
CNc1oc(Cc2cccc3ccccc23)nc1C#N,.,.,.,96,.
O=C(CN1C(=O)c2ccccc2S1(=O)=O)NCCSC1CCCCC1,.,.,.,.,.
CC(=O)N1CCN2C(=O)C1CCCC(=O)c1cc(C)ccc12 (stereo not drawn),/,.,/,/,/
O=C(Nc1nc2ccccc2n1Cc1ccccc1)c1ccc(COc2ccccc2[N+](=O)[O-])o1,.,.,.,.,.
SMILES,CYP2C9 inhib,Pyk2 oligo antag,CYP2C9 activ,CYP2C19 inhib,CYP2C19 act
O=C(C1CCCO1)N1CCN(c2ccc(F)cc2)CC1 (stereo not drawn),/,.,/,/,/
O=C(Cn1nc(Cl)nc1Cl)c1cc2ccccc2oc1=O,61.8,.,.,.,.
CC(C)C(=O)Nc1ccccc1N1CCN(S(C)(=O)=O)CC1,.,.,.,.,.
O=C(O/N=C/c1cccc([N+](=O)[O-])c1)C1CC1,.,.,.,.,.
CC(C)CCC1CC(CSC(=N)N)OC1=O (stereo not drawn),.,.,.,.,.
CN(CC(=O)Nc1ccncc1)S(=O)(=O)c1ccc(Cl)cc1,80.1,.,.,100.0,.
COc1ccc2oc(=O)c(C(=O)Oc3ccc(NC(C)=O)cc3)cc2c1,.,.,.,.,.
CC1CCCN(c2ccc(C(=O)NCC3CCCO3)cn2)C1 (stereo not drawn),.,.,.,.,.
CCN1CCN(C(=O)c2ccc(CS(=O)(=O)Cc3ccccc3F)o2)CC1,.,.,.,.,.
Cc1ccccc1NC(=O)CSc1nnc(-c2ccoc2C)n1CCc1ccccc1,.,.,.,.,.
CCC(c1nnc(SCC(=O)NC23CC4CC(CC(C4)C2)C3)o1)N(C)C (stereo not drawn),.,.,.,.,.
COc1cccc(NC(=O)c2ccc(-n3cccn3)nc2)c1,.,.,.,.,.
CCOc1ccccc1NC(=O)c1cccc2c1C(=O)N(CCOC)C2,88.4,/,.,67.3,.
Cc1sc(NC(=O)CSc2nnnn2C2CCCCC2)c(C#N)c1C,.,.,.,.,.
Cc1ccc(N2C(=O)CSC2c2cccs2)cc1 (stereo not drawn),.,.,.,76.6,.
COc1ccc(C(=O)NCCc2c[nH]c3ccccc23)cc1S(=O)(=O)N1CCOCC1,60.6,.,.,.,.
COc1ccc(Cn2nnnc2C(C(C)C)N(Cc2ccco2)Cc2cccs2)cc1 (stereo not drawn),66.0,.,.,56.4,.
Cc1nn2c(N3CCN(C(=O)c4ccco4)CC3)cc(C(C)(C)C)nc2c1-c1ccccc1,57.6,/,.,.,.
Cc1cc(C)c2cc(CN(CCO)C(=O)Nc3ccc(F)cc3)c(=O)[nH]c2c1,.,.,.,74,.
CCC(C(=O)Nc1cccc(C(F)(F)F)c1)c1ccccc1 (stereo not drawn),71,.,.,56,.
COc1ccc(Nc2oc(-c3ccc(Cl)cc3)nc2C#N)cc1,.,.,.,.,.
Cc1cc(N2C(=O)C(=O)/C(=C(/O)c3ccc(F)cc3)C2c2cccc(Br)c2)no1 (stereo not drawn),61.4,.,.,.,.
O=S(=O)(/C=C/c1ccccc1)Nc1ccc(N2CCOCC2)cc1,83,.,.,94,.
Cc1ccc(Cn2ncc3c(N4CCN(Cc5ccc(Cl)cc5)CC4)ncnc32)cc1,.,.,.,.,.
Oc1ccc(Cl)cc1-c1cc(-c2ccccc2)n[nH]1,.,/,.,50.8,.
SMILES,CYP2C9 inhib,Pyk2 oligo antag,CYP2C9 activ,CYP2C19 inhib,CYP2C19 act
CCOc1cc(S(=O)(=O)Nc2ccc(Cl)cn2)ccc1Cl,/,.,/,/,/
Cc1[nH]c2ccccc2c1C(c1ccccn1)N1CCC(C(N)=O)CC1 (stereo not drawn),.,.,.,50.7,.
CCN(c1ccccc1)S(=O)(=O)c1ccc(OC)c(OC)c1,.,.,.,56,.
Clc1ccc2[nH]c3c(c2c1)CCc1cn[nH]c1-3,55,.,.,.,.
CSC1=NCCN1C(=O)COc1ccc2ccccc2c1,.,/,.,88.4,.
COc1ccc(NS(=O)(=O)c2cccc(C(=O)N/N=C(\C)c3ccc(-n4ccnc4)cc3)c2)cc1,99,.,.,93,.
O=S(=O)(Nc1ccc(Oc2ncccn2)c(Cl)c1)c1ccc(Cl)cc1,99,.,.,99,.
COc1cc(NS(=O)(=O)c2ccc(NC(=O)/C(=C\c3ccccc3OC)NC(=O)c3ccccc3)cc2)nc(OC)n1,.,.,.,.,.
CCCCCOc1ccc(CSC(=N)N)cc1[N+](=O)[O-],.,.,.,.,.
O=C(Nc1cccc(F)c1)Nc1ccccn1,.,.,.,.,.
O=S(=O)(c1ccc(F)cc1)N1CCN(c2ccccc2)CC1,.,.,.,.,.
Cc1ccc(S(=O)(=O)CC(=O)Nc2nc(-c3ccccc3)cs2)cc1,97,.,.,85,.
O=C(CCC1COc2ccccc2O1)Nc1ccc(Cl)cn1 (stereo not drawn),.,.,.,75,.
